Experimental data published in PubChem BioAssay (Tox21).
Inconclusive results are not listed. Activity calls are given as the source filed them. Unless noted, calls follow the shape of the dose curve; as a rule, active = well fitted curve in the direction sought with a large enough effect in the repeat runs; inconclusive = weak or mixed curves; inactive = flat fitted curve, though single readings scatter.

Key:
[1] = qHTS assay to test for compound auto fluorescence at 535 nm (green) in HEK293 cells (AID 720680)
[2] = qHTS assay to test for compound auto fluorescence at 460 nm (blue) in HEK293 cell free culture (AID 720681)
Method in brief: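 Blue fluorescence (Ex 405/Em 460 nm, triamterene-equivalent) was read immediately after pin transfer of compound or DMSO into medium (DMEM, 10% FBS) without cells.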

[3] = qHTS assay to test for compound auto fluorescence at 535 nm (green) in HEK293 cell free culture (AID 720682)
Method in brief: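 No cells present: wells hold DMEM supplemented with 10% FBS, into which compound or vehicle is pinned. Green emission is then recorded (485 nm excitation, 535 nm emission) and scaled to fluorescein.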

[4] = qHTS assay to test for compound auto fluorescence at 590 nm (red) in HEK293 cell free culture (AID 720683)
Method in brief: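 Red-channel autofluorescence of compounds in culture medium (DMEM, 10% FBS), no cells, measured at 540/590 nm. Rose Bengal sodium is the reference fluorophore for equivalence.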

[5] = qHTS assay to test for compound auto fluorescence at 590 nm (red) in HepG2 cell free culture (AID 720684)
Method in brief: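 No cells present: MEM + 10% FBS only. Compound pinned in, red label read (540/590 nm). Activity = fluorescence equivalent to Rose Bengal sodium.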

[6] = qHTS assay to test for compound auto fluorescence at 460 nm (blue) in HepG2 cell free culture (AID 720685)
Method in brief: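 Cell-free plates of MEM plus 10% FBS received 23 nL compound or DMSO vehicle; blue-channel (405/460 nm) intensity scored against triamterene as reference fluorophore.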

[7] = qHTS assay to test for compound auto fluorescence at 535 nm (green) in HepG2 cell free culture (AID 720686)
[8] = qHTS assay to test for compound auto fluorescence at 460 nm (blue) in HepG2 cells (AID 720687)
Method in brief: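 Blue-channel autofluorescence (Ex/Em 405/460 nm, triamterene-equivalent) was measured after 1 hr compound exposure at 37 C, 5% CO2. Cells were HepG2, plated overnight at 37 C in MEM plus 10% FBS.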

[9] = target: Glucocorticoid receptor (Homo sapiens) (UniProt P04150); test: qHTS assay to identify small molecule agonists of the glucocorticoid receptor (GR) signaling pathway (AID 720691; active = well fitted activation curve with a large enough effect in the signal ratio in the repeat runs, not every such curve was filed as active; the % refers to the signal ratio); details: GR-bla HeLa, beta-lactamase reporter ratio, 18 h; activation: at 62.4 µM (top of the series)
Glucocorticoid receptor (Homo sapiens), sequence (P04150 whole entry, looked up): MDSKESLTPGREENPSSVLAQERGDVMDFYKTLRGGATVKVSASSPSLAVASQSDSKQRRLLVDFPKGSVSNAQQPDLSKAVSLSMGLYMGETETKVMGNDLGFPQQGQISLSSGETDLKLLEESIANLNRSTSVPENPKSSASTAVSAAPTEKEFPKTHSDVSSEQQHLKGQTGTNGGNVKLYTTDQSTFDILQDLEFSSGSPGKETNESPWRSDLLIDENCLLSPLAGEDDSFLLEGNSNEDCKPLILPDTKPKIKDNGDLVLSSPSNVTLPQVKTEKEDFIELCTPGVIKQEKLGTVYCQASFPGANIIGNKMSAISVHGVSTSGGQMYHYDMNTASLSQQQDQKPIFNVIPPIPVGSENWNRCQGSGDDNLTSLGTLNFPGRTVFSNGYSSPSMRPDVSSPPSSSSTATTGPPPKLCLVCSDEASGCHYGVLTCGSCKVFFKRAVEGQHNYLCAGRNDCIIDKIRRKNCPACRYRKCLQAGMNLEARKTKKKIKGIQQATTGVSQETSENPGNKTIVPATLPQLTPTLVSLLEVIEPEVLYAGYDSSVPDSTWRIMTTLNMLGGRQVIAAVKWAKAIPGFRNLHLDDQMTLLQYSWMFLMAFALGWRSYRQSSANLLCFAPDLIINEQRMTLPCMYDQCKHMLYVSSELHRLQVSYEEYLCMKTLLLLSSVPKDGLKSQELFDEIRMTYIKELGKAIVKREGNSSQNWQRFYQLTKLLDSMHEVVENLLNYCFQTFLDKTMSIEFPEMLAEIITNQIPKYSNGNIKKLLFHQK
Method in brief: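 A HeLa cervical cancer line expressing GR and a glucocorticoid response element-driven beta-lactamase gene is treated with compounds for 18 h; LiveBLAzer B/G FRET substrate is then applied and fluorescence read.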
% is scaled to controls: 0 for no effect and ±100 for the full control effect.

Oc1c(Br)cc(Br)c2cccnc12
inactive: Potency [1] | Potency [2] | Potency [3] | Potency [4] | Potency [5] | Potency [6] | Potency [7] | Potency [8]

CCN(CC)CCOc1ccc(C(O)(Cc2ccc(Cl)cc2)c2ccc(C)cc2)cc1 (centres undefined)
inactive: Potency [1] | Potency [2] | Potency [3] | Potency [4] | Potency [5] | Potency [6] | Potency [7] | Potency [8]

CNC(=O)c1cc(Oc2ccc(NC(=O)Nc3ccc(Cl)c(C(F)(F)F)c3)cc2)ccn1
inactive: Potency [1] | Potency [2] | Potency [3] | Potency [4] | Potency [5] | Potency [6] | Potency [7] | Potency [8]

CCN=C1C=CC(=C(c2ccc(N(CC)CC)cc2)c2ccc(N(CC)CC)cc2)c2ccccc21
inactive: Potency [1] | Potency [2] | Potency [3] | Potency [4] | Potency [5] | Potency [6] | Potency [7] | Potency [8]

CSc1ccc2c(c1)N(CCC1CCCCN1C)c1ccccc1S2 (centres undefined)
inactive: Potency [1] | Potency [2] | Potency [3] | Potency [4] | Potency [5] | Potency [6] | Potency [7] | Potency [8]

C[C@@]12C(=O)OC(=O)[C@]1(C)C1CCC2O1
inactive: fluorescence, % of fluorescein [1] 0.0141% [at 18.6 µM] | fluorescence, % of fluorescent control [2] -0.101% [at 18.6 µM] | activity change [3] -0.057% [at 18.6 µM, hits give high values] | fluorescence, % of fluorescent control [4] 0.092% [at 18.6 µM] | fluorescence, % of Rose Bengal [5] -0.0041% [at 18.6 µM] | fluorescence, % of fluorescent control [6] -0.0149% [at 18.6 µM] | fluorescence, % of fluorescein control [7] -0.0053% [at 18.6 µM] | fluorescence, % of fluorescent control [8] -0.0452% [at 18.6 µM]

CC(C)(C)c1cc(/C=C2\SC(=N)NC2=O)cc(C(C)(C)C)c1O
inactive: Potency [1] | Potency [2] | Potency [3] | Potency [4] | Potency [5] | Potency [6] | Potency [7] | Potency [8]

COC(=O)CC#N
inactive: Potency [1] | Potency [2] | Potency [3] | Potency [4] | Potency [5] | Potency [6] | Potency [7] | Potency [8]

O=C(O)c1cccc(Cl)n1
inactive: Potency [1] | Potency [2] | Potency [3] | Potency [4] | Potency [5] | Potency [6] | Potency [7] | Potency [8]

C=CCCCCCCC=C
inactive: Potency [1] | Potency [2] | Potency [3] | Potency [4] | Potency [5] | Potency [6] | Potency [7] | Potency [8]

Cn1cnc2ncnc(N)c21
inactive: Potency [1] | Potency [2] | Potency [3] | Potency [4] | Potency [5] | Potency [6] | Potency [7] | Potency [8]

CCCCCCCC/C=C\CCCCCCCC(=O)NCc1ccc(O)c(OC)c1
inactive: Potency [1] | Potency [2] | Potency [3] | Potency [4] | Potency [5] | Potency [6] | Potency [7] | Potency [8]

CN(C)CCCN1c2ccccc2CCc2ccccc21
inactive: Potency [1] | Potency [2] | Potency [3] | Potency [4] | Potency [5] | Potency [6] | Potency [7] | Potency [8]

CCCCCCOc1cc(C)c(O)c(C)c1C
inactive: Potency [1] | Potency [2] | Potency [3] | Potency [4] | Potency [5] | Potency [6] | Potency [7] | Potency [8]

CC(C)c1ccc(O)c(C(C)C)c1
inactive: Potency [1] | Potency [2] | Potency [3] | Potency [4] | Potency [5] | Potency [6] | Potency [7] | Potency [8]

CCC(C)(C)c1cc(O)c(C(C)(C)CC)cc1O
inactive: Potency [1] | Potency [2] | Potency [3] | Potency [4] | Potency [5] | Potency [6] | Potency [7] | Potency [8] | Potency [9]

O=C(O)CCCCCCC(=O)O
inactive: Potency [1] | Potency [2] | Potency [3] | Potency [4] | Potency [5] | Potency [6] | Potency [7] | Potency [8] | Potency [9]

C1CC(COCC2CO2)CCC1COCC1CO1 (centres undefined)
inactive: Potency [1] | Potency [2] | Potency [3] | Potency [4] | Potency [5] | Potency [6] | Potency [7] | Potency [8] | Potency [9]

CN(C)c1ccc(N=NS(=O)(=O)O)cc1
inactive: Potency [1] | Potency [2] | Potency [3] | Potency [4] | Potency [5] | Potency [6] | Potency [7] | Potency [8] | Potency [9]

CN(C)CCOC(c1ccccc1)c1ccccc1 (tested in a mixture with another compound)
inactive: Potency [1] | Potency [2] | Potency [3] | Potency [4] | Potency [5] | Potency [6] | Potency [7] | Potency [8] | Potency [9]

S=C(SSSSSSC(=S)N1CCCCC1)N1CCCCC1
inactive: fluorescence, % of fluorescein [1] -0.141% [at 18.6 µM] | fluorescence, % of fluorescent control [2] -0.263% [at 18.6 µM] | activity change [3] -0.0539% [at 18.6 µM, hits give high values] | fluorescence, % of fluorescent control [4] 0.0303% [at 18.6 µM] | fluorescence, % of Rose Bengal [5] -0.0342% [at 18.6 µM] | fluorescence, % of fluorescent control [6] -0.225% [at 18.6 µM] | fluorescence, % of fluorescein control [7] -0.0879% [at 18.6 µM] | fluorescence, % of fluorescent control [8] 0.0837% [at 18.6 µM] | Potency [9]
